This note sets out measurements from PubChem BioAssay.

By inhibition is commonly meant the drop in the measured response relative to a control, in per cent.

Active and inactive are the calls of the source.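 Rule for the calls, unless noted: active = growth inhibition above 50% at the single 2 µM test dose, taken to imply half-maximal potency below 2 µM; inactive = the rest.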

The first assay in a line: antimalarial activity against Dd2 strain (AID 2302).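 Note: 0% = DMSO untreated growth and 100% = chloroquine plus artemisinin killed control.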 The following applies: P. falciparum Dd2 in RBCs, LDH growth readout, 72 h; at 2 µM; active compounds read high.
On to `CCN1CCC(N(Cc2ccc(-c3ccc(C(F)(F)F)cc3)cc2)C(=O)Cn2c(CCc3cccc(F)c3F)cc(=O)c3c2CCC3)CC1`, for which the growth inhibition was 85% (active).
On the same count and under the same terms, with `Cc1cc(=O)c2cc(Oc3cccc(OC(F)(F)F)c3)ccc2[nH]1` the figure was 80% (active); with `COc1ccc(CCn2c(=N)c(C(=O)NC3CCCC3)cc3c(=O)n4ccccc4nc32)cc1`, 34% (inactive).
For `COc1cc(CCON2C(N)=NC(N)=NC2(C)C)cc(OC)c1OC`, the growth inhibition is 95% (active).
On the same count and under the same terms, next, `CSC1=NC(=Nc2ccccc2C)C2(CCC(C(C)(C)C)CC2)N1c1ccccc1Cl` (stereo not given): 89% (active).
As for `COc1ccc(-c2cnc3ccc(NCc4ccc(F)cc4)nn23)cc1OC`, the growth inhibition was 99% (active).
The same measure, in the same setting: next, `CNC(=O)c1cnc(Nc2ccc(N3CCN(C)CC3)c(C)c2)nc1NC`: 38% (inactive); `CCNc1cc(C)nc(Nc2ccccc2)n1`: 8% (inactive).
Same read-out and setting: next, `Oc1cc(Nc2ccnc3ccc(I)cc23)c(F)cc1Cl`: 13% (inactive); `c1ccc(-c2cccnn2)cc1`: 6% (inactive).
On the same count and under the same terms, with `CC(C)C[C@H](Nc1ccnc(NCC2CCCCC2)n1)C(=O)NCCc1ccccc1` the figure was 66% (active); with `COc1ccc(CNc2ncc(-c3ccsc3)c(-c3nccs3)n2)cc1OC`, 69% (active).
Consider `O=C(CCc1cnc[nH]1)Nc1cccc(-c2ccc(-c3nc4ccccc4[nH]3)s2)c1`, for which the growth inhibition is 37% (inactive).
The same measure, in the same setting: next, `CCc1cc2c(=O)c(-c3nc(C)cs3)c([C@H](N)Cc3ccc(O)cc3)oc2cc1O`: 19% (inactive).
Same read-out and setting: next, `O=C(Nc1ccccc1)N(Cc1ccccc1-c1cccc(CNCCc2ccccc2)c1)C1CCN(Cc2ccccc2)CC1`: 59% (active).
For the compound `Cc1cccc2c(N=NC(=S)N(C)C)c(O)[nH]c12`, the growth inhibition was 59% (active).
On the same count and under the same terms, next, `COc1cc(OC)cc(-c2nc3c(C#N)c(OCCN(C)C)ccc3[nH]2)c1`: 25% (inactive); `c1cc(-c2ccc(CNC3CC3)cc2)cc(-c2nc3ccccc3[nH]2)c1`: 8% (inactive); `O=C(Nc1ccccc1)OCCOc1ccc(CC2SC(=O)NC2=O)cc1` (stereo not given): -6% (inactive).
Turning to `O=C(C=CC(=O)N1CCCCC1)NCc1ccccc1`, the growth inhibition is -3% (inactive).
Still for that read-out and setting: with `CCNc1cc(C(=O)N[C@@H](Cc2ccccc2)[C@H](O)CNCCc2ccccc2)cc(N2CCCCS2(=O)=O)c1` the figure was 91% (active); with `O=C(Nc1ccc(-c2cccc(-c3nc4ccc(C(F)(F)F)cc4[nH]3)c2)cc1)c1csnn1`, 25% (inactive); with `O=C(C=Cc1ccc(Cl)c(Cl)c1)NCCCCCN1CCCC(CCCNC(=O)[C@@H]2C[C@H]2c2ccccc2)C1` (stereo not given in full), 5% (inactive).
Same read-out and setting: with `CNCCNCc1cccc(-c2ccc(-c3nc4ccccc4[nH]3)s2)c1` the figure was 9% (inactive); with `Fc1cc(Cl)ccc1Nc1ccnc2cc(I)ccc12`, 10% (inactive).
`CCOc1cc(C(=O)NC2CC(C)(C)NC(C)(C)C2)ccc1-c1nc2ccc(Cl)cc2[nH]1`: the growth inhibition was 64% (active).
On the same count and under the same terms, next, `CC(=O)Nc1ccc(C(=O)Nc2cccc(-c3cccc(-c4nc5ccc(C(F)(F)F)cc5[nH]4)c3)c2)cn1`: 97% (active); `CCNc1cc(C(=O)N[C@@H](Cc2ccccc2)[C@H](O)CNC2CCCCC2)cc(N2CCCCS2(=O)=O)c1`: 98% (active); `Cc1nc(Nc2ccncc2)cc(-c2ccncc2)n1`: 3% (inactive).
In the case of `Cc1cccc2[nH]c(-c3cccc(-c4ccc(NC(=O)Cc5ccccn5)cc4)c3)nc12`, the growth inhibition is 57% (active).
Take `Cc1ncc([N+](=O)[O-])n1CCOC(=O)NC(Nc1ccc(Br)cc1)C(Cl)(Cl)Cl` (stereo not given): the growth inhibition was 102% (active).
Turning to `CC(C)(C)C1CC(=O)C[C@@H]2C(=O)N(c3ccc(Br)cc3)C(=O)[C@H]12` (stereo not given in full), the growth inhibition was 7% (inactive).
`CC(C)CNCc1ccc(-c2cccc(CNC3CCN(Cc4ccccc4)CC3)c2)cc1`: the growth inhibition is 100% (active).
`COC(=O)CCCCOc1c(OC)cc(Cc2cnc(N)nc2N)cc1OC`: the growth inhibition is -2% (inactive).
As for `Cc1nc(-c2ccc(-c3ccc(NC(=O)c4coc5ccc(N6C[C@@H](C)N(C)[C@@H](C)C6)cc45)cc3)c(C)c2)no1`, the growth inhibition was 46% (inactive).
The same measure, in the same setting: with `COC(=O)Cc1ccc(N)c2ccccc12` the figure was -1% (inactive); with `Oc1ccc(CCCNc2nc(NCc3cccc4ccccc34)nc(NC3CCNCC3)n2)cc1`, -3% (inactive).
Regarding `CCCCC(NCC)c1ccc(OCCOc2ccc(C(CCCC)NCC)cc2)cc1` (stereo not given), the growth inhibition is 99% (active).
Consider `CN1CCC(NCc2ccc(-c3ccc(C(F)(F)F)cc3)cc2)CC1`, for which the growth inhibition is 71% (active).
Take `CC(=O)Nc1ccc(CN2CCC(NC(=O)c3ccc(-c4cccc(C(F)(F)F)c4)s3)CC2)cc1`: the growth inhibition was 16% (inactive).

A short description of the next assay: HepG2 cytotoxicity, primary screen, cytotoxicity control for P. falciparum antimalarial project, cell-based, ATP luminescence (AID 2303;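 active = inhibition above 50%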;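 note: 0% = DMSO wells and 100% = digitonin-killed cells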). The following applies: HepG2 viability, 24-48 h, at 10 µM, active compounds read high.
`CCN1CCC(N(Cc2ccc(-c3ccc(C(F)(F)F)cc3)cc2)C(=O)Cn2c(CCc3cccc(F)c3F)cc(=O)c3c2CCC3)CC1`: the inhibition is 49% (inactive).
Still for that read-out and setting: next, `Cc1cc(=O)c2cc(Oc3cccc(OC(F)(F)F)c3)ccc2[nH]1`: 9% (inactive); `COc1ccc(CCn2c(=N)c(C(=O)NC3CCCC3)cc3c(=O)n4ccccc4nc32)cc1`: 11% (inactive).
Take `COc1cc(CCON2C(N)=NC(N)=NC2(C)C)cc(OC)c1OC`: the inhibition is 59% (active).
Take `CSC1=NC(=Nc2ccccc2C)C2(CCC(C(C)(C)C)CC2)N1c1ccccc1Cl` (stereo not given): the inhibition was 3% (inactive).
In the case of `COc1ccc(-c2cnc3ccc(NCc4ccc(F)cc4)nn23)cc1OC`, the inhibition is 35% (inactive).
Turning to `CNC(=O)c1cnc(Nc2ccc(N3CCN(C)CC3)c(C)c2)nc1NC`, the inhibition is 19% (inactive).
Same read-out and setting: next, `CCNc1cc(C)nc(Nc2ccccc2)n1`: 16% (inactive); `Oc1cc(Nc2ccnc3ccc(I)cc23)c(F)cc1Cl`: 20% (inactive).
Turning to `c1ccc(-c2cccnn2)cc1`, the inhibition is -7% (inactive).
Same read-out and setting: with `CC(C)C[C@H](Nc1ccnc(NCC2CCCCC2)n1)C(=O)NCCc1ccccc1` the figure was 10% (inactive).
Turning to `COc1ccc(CNc2ncc(-c3ccsc3)c(-c3nccs3)n2)cc1OC`, the inhibition was 10% (inactive).
Take `O=C(CCc1cnc[nH]1)Nc1cccc(-c2ccc(-c3nc4ccccc4[nH]3)s2)c1`: the inhibition is 11% (inactive).
As to `CCc1cc2c(=O)c(-c3nc(C)cs3)c([C@H](N)Cc3ccc(O)cc3)oc2cc1O`, the inhibition is 11% (inactive).
Turning to `O=C(Nc1ccccc1)N(Cc1ccccc1-c1cccc(CNCCc2ccccc2)c1)C1CCN(Cc2ccccc2)CC1`, the inhibition is 95% (active).
On the same count and under the same terms, next, `Cc1cccc2c(N=NC(=S)N(C)C)c(O)[nH]c12`: 48% (inactive).
Still for that read-out and setting: with `COc1cc(OC)cc(-c2nc3c(C#N)c(OCCN(C)C)ccc3[nH]2)c1` the figure was 4% (inactive).
The same measure, in the same setting: with `c1cc(-c2ccc(CNC3CC3)cc2)cc(-c2nc3ccccc3[nH]2)c1` the figure was 17% (inactive); with `O=C(Nc1ccccc1)OCCOc1ccc(CC2SC(=O)NC2=O)cc1` (stereo not given), 1% (inactive).
On to `O=C(C=CC(=O)N1CCCCC1)NCc1ccccc1`, for which the inhibition was 6% (inactive).
Still for that read-out and setting: next, `CCNc1cc(C(=O)N[C@@H](Cc2ccccc2)[C@H](O)CNCCc2ccccc2)cc(N2CCCCS2(=O)=O)c1`: 14% (inactive); `O=C(Nc1ccc(-c2cccc(-c3nc4ccc(C(F)(F)F)cc4[nH]3)c2)cc1)c1csnn1`: 42% (inactive).
Same read-out and setting: next, `O=C(C=Cc1ccc(Cl)c(Cl)c1)NCCCCCN1CCCC(CCCNC(=O)[C@@H]2C[C@H]2c2ccccc2)C1` (stereo not given in full): 48% (inactive); `CNCCNCc1cccc(-c2ccc(-c3nc4ccccc4[nH]3)s2)c1`: 8% (inactive); `Fc1cc(Cl)ccc1Nc1ccnc2cc(I)ccc12`: 11% (inactive).
Still for that read-out and setting: with `CCOc1cc(C(=O)NC2CC(C)(C)NC(C)(C)C2)ccc1-c1nc2ccc(Cl)cc2[nH]1` the figure was 46% (inactive); with `CC(=O)Nc1ccc(C(=O)Nc2cccc(-c3cccc(-c4nc5ccc(C(F)(F)F)cc5[nH]4)c3)c2)cn1`, 8% (inactive).
As for `CCNc1cc(C(=O)N[C@@H](Cc2ccccc2)[C@H](O)CNC2CCCCC2)cc(N2CCCCS2(=O)=O)c1`, the inhibition was 11% (inactive).
On to `Cc1nc(Nc2ccncc2)cc(-c2ccncc2)n1`, for which the inhibition was 6% (inactive).
The same measure, in the same setting: next, `Cc1cccc2[nH]c(-c3cccc(-c4ccc(NC(=O)Cc5ccccn5)cc4)c3)nc12`: 25% (inactive).
Still for that read-out and setting: next, `Cc1ncc([N+](=O)[O-])n1CCOC(=O)NC(Nc1ccc(Br)cc1)C(Cl)(Cl)Cl` (stereo not given): 0% (inactive); `CC(C)(C)C1CC(=O)C[C@@H]2C(=O)N(c3ccc(Br)cc3)C(=O)[C@H]12` (stereo not given in full): -2% (inactive).
The same measure, in the same setting: next, `CC(C)CNCc1ccc(-c2cccc(CNC3CCN(Cc4ccccc4)CC3)c2)cc1`: 34% (inactive).
For the compound `COC(=O)CCCCOc1c(OC)cc(Cc2cnc(N)nc2N)cc1OC`, the inhibition was -2% (inactive).
Still for that read-out and setting: next, `Cc1nc(-c2ccc(-c3ccc(NC(=O)c4coc5ccc(N6C[C@@H](C)N(C)[C@@H](C)C6)cc45)cc3)c(C)c2)no1`: 21% (inactive); `COC(=O)Cc1ccc(N)c2ccccc12`: 2% (inactive); `Oc1ccc(CCCNc2nc(NCc3cccc4ccccc34)nc(NC3CCNCC3)n2)cc1`: 8% (inactive).
Consider `CCCCC(NCC)c1ccc(OCCOc2ccc(C(CCCC)NCC)cc2)cc1` (stereo not given), for which the inhibition is 100% (active).
As for `CN1CCC(NCc2ccc(-c3ccc(C(F)(F)F)cc3)cc2)CC1`, the inhibition is 54% (active).
With `CC(=O)Nc1ccc(CN2CCC(NC(=O)c3ccc(-c4cccc(C(F)(F)F)c4)s3)CC2)cc1`, the inhibition is 35% (inactive).
